{"source": "paper PMC12136788", "binders": {"B1": {"name": "chr19:40639365:40639366:-_ENSMUSG00000025007_ENSMUST00000025979|mus_mus|motif|central (ssRNA)", "RNA": "GGGAGUUCUACAGUCCGACGAUCGGCUGCCACCUGGGGUAGACAGUCAGGGCGAGACUCAAAGAUCACCAGUAAAACACCGGUUGGGACAGUCACUUGUUCUAACUCCAGGUUUUUGGCAAUCCGAGUCCGGCGCAGGACGCGCAACAGAGGAUUGAGCAUCA"}, "B2": {"name": "chr2:168997265:168997266:-_ENSG00000198648_ENST00000355999|hu_mus|motif|central (ssRNA)", "RNA": "GGGAGUUCUACAGUCCGACGAUCUUUAUUCCGUGUAACAUCACCCCCUGUGGCUAAGAAUGCGCUUACUCCAAAAUCUGCGGUUUGUACUGAGCCAUCCUCACCCAGAAGAAUAUUUCCAGCUUUCAAAUCCCUAUGGAUCUGCAACAGAGGAUUGAGCAUCA"}, "B3": {"name": "chr19:47150976:47150977:-_ENSG00000197380_ENST00000391916|hu_hu|motif|central (ssRNA)", "RNA": "GGGAGUUCUACAGUCCGACGAUCACUGGGGAGUCACCAUCGUCAUAAUAAAUACAGUAAUUUUAAAAAAGAAAAAAAAUACGGGAUUGGAACAGCUGAGGGUCAUCAGGCUUCCCCCAUUCCCUCUCACAGGGAGUGGGGGUCCAACAGAGGAUUGAGCAUCA"}, "B4": {"name": "chr2:202488911:202488912:-_ENSG00000155755_ENST00000286196|hu_mus|hu_hu_hu_mus_False|1_18 (ssRNA)", "RNA": "GGGAGUUCUACAGUCCGACGAUCAUUGAAACAUUUUUCAUAAUCUCCAGUAGCAUUUCAGCAUUAUGUAACAAAAGCUCAAUUGUAAAUACAUGUAUCUUAUAAAAAUACACUUAAAUUUAAAAACGGGGAGCGCACAAAUACCAACAGAGGAUUGAGCAUCA"}, "B5": {"name": "chr2:202488911:202488912:-_ENSG00000155755_ENST00000286196|hu_mus|hu_hu_hu_mus_False|8_8 (ssRNA)", "RNA": "GGGAGUUCUACAGUCCGACGAUCAUUGAAACAUUUUUCAUAAUCUCCAGUAGCAUUUCAGCAUUAUGUAACAAAAGCUCAAUUGUAAAUACAUGUAUCUUAUAAAAAUACACUUAAAAACACGAGUAAAAAUGGGAGGCGCCACAACAGAGGAUUGAGCAUCA"}, "B6": {"name": "chr2:202488911:202488912:-_ENSG00000155755_ENST00000286196|hu_mus|hu_hu_hu_mus_False|18_48 (ssRNA)", "RNA": "B4 RNA with U93C, G94A, A96G, C137G, A138G, A139C, A140G, U141C, A142C, C143A"}, "B7": {"name": "chr2:27806210:27806211:+_ENSMUSG00000026837_ENSMUST00000028280|mus_mus|FALSE|FALSE (ssRNA)", "RNA": "GGGAGUUCUACAGUCCGACGAUCUGUGGUUUCUCUGGCAGCUUCCACUGGCUUCUGAGUAGGGGCAGGCUCCUUUCCCGGGUCUUCAGGGUCUUCAUAAUAUGGAUACUCAUAGUAAUAGGUCUCACCCUCUCCUUCUGGGUACAACAGAGGAUUGAGCAUCA"}, "B8": {"name": "chr1:229631779:229631780:-_ENSG00000069248_ENST00000261396|hu_hu|motif|central (ssRNA)", "RNA": "GGGAGUUCUACAGUCCGACGAUCUAAUUCCCAUUUACUGAUGUUUGAACUCGUCAGGCUAUAAAAGCUUGAUCUCUCUCGGUCCCAGAGAACACUUGAAAGUGUGAGAUCACUACUAGGAGAUAAAAUUCCAAAAAGAGAAGACAACAGAGGAUUGAGCAUCA"}, "B9": {"name": "chr2:202488911:202488912:-_ENSG00000155755_ENST00000286196|hu_mus|hu_hu_hu_mus_False|8_18 (ssRNA)", "RNA": "B5 RNA with A118U, A119U, C120U, C122A, G123A, G125A, U126C"}}, "note": "Substitutions are numbered along the chain they refer to. In all, about 24,000 sequences were measured (“enrichment r”: median about 0.99, highest 2% from about 3.7 on). The list comes from a sample in which the highest values are over-represented; it also holds similar and randomly drawn sequences.", "data": [{"target": "T1, UNK ZnF1-3 (human, UniProt Q9C0B0 31-174)", "T1 sequence": "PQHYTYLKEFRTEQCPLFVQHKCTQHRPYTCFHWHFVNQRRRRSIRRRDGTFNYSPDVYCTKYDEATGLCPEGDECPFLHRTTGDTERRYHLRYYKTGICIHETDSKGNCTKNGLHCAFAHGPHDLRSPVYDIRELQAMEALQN", "assay": "nsRBNS (natural sequence RNA bind-n-seq); RBNS binding buffer (assumed for nsRBNS): 25 mM Tris pH 7.5, 150 mM KCl, 3 mM MgCl2, 0.01% Triton X-100, 500 ug/ml BSA, 20 U/ml SUPERase-In, 4 C; UNK is unkempt and MSI1 is Musashi-1; names of the RNAs are library labels; protein concentration not given here; high values mean tight binding", "units": {"binding signal": "enrichment R"}, "values": [{"binder": "B1", "binding signal": 1.58}, {"binder": "B2", "binding signal": 0.927}, {"binder": "B3", "binding signal": 6.05}, {"binder": "B4", "binding signal": 3.65}, {"binder": "B5", "binding signal": 0.957}, {"binder": "B6", "binding signal": 3.69}, {"binder": "B7", "binding signal": 0.892}, {"binder": "B8", "binding signal": 1.07}, {"binder": "B9", "binding signal": 6.76}]}]}
